Bioassay records deposited in PubChem BioAssay by several laboratories.
hDAT+cocaine – changed human dopamine transporter uptake under cocaine IC80; hit rate 1.3% among 110,000; LLC-PK1 hDAT cells, [14C]-dopamine uptake with cocaine IC80; actives deviate in either direction; B-score at 10 µM; Q01959;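 active means Z score or B-score, a plate-position-corrected score, falls beyond the plate's 99.7% confidence bounds, in either direction; inactive means both scores lie inside the 99.7% bounds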;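 further: scored against the spread of the other compound wells on the same plate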
PostGolgi ctrl – growth of the yeast control strain, post-Golgi counter-screen; efflux-deficient yeast background strain, growth absorbance A615, 16 h; inhibition, % at 10 µM; hit rate 5% among 98,000; AID 738
D1 mod – allosterically modulates the human D1 dopamine receptor; P21728; HEK293 D1, CRE-luciferase, dopamine EC30 potentiation; actives deviate in either direction; B-score at 10 µM; hit rate 5.9% among 58,000; AID 641;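 active means luminescence count or its row- and column-corrected plate score outside the 99.7% band of the plate's sample wells, on either side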
Cav3 T inh – inhibitors of human Cav3.2 T-type calcium channel | O95180 | Cav3.2-expressing cells, Fluo-4 calcium fluorescence FDSS; active compounds read low | B-score at 10 µM | hit rate 4% among 100,000 | AID 449739;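 active means single-dose well whose peak fluorescence ratio is a statistical outlier from its plate by either plate-standardised score or position-corrected B-score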
PLAP act – activators of human placental alkaline phosphatase | purified PLAP enzyme, luminescent substrate read-out; active compounds read high | hit rate 1.2% among 96,000 | AID 696 | activation fold at 20 µM; in the data active means activation fold above about 2
Target sequence (P05187 whole entry, looked up): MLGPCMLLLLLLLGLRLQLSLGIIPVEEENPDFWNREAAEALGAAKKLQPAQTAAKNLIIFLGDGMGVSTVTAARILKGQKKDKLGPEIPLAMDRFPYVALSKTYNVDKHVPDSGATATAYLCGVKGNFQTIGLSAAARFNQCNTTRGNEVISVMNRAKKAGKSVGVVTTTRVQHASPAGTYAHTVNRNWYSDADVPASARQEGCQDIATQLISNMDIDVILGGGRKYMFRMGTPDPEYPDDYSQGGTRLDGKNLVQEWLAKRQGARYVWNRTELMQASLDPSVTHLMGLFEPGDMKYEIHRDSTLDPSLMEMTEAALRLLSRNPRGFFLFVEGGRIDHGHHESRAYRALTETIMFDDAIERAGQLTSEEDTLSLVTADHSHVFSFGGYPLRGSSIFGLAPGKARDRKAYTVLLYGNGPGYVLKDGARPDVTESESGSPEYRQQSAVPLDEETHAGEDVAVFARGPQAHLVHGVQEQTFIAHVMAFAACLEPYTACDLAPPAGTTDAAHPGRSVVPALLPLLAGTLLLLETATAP
PostGolgi yeast – growth inhibition of a yeast mutant, post-Golgi transport screen; post-Golgi transport phenotypic cell assay; inhibition, % at 10 µM; hit rate 0.9% among 98,000;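 further: yeast cells grown in 1536-well plates; yeast grown about 18 h at 30C before absorbance read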
Numbers without * were called inactive; / = no result given. A selection: hits, their analogues and other compounds. The true share with any hit is near 12%. Unless noted, no stated cut-off is given here; in the data, active means inhibition above about 30%; inactive means the rest.

SMILES	hDAT+cocaine	PostGolgi ctrl	D1 mod	Cav3 T inh	PLAP act	PostGolgi yeast
Cc1ccccc1-c1c(C)oc2cc(O)ccc2c1=O	0.55	6	-1	0.37	1	24
Cc1cc(Cl)ccc1OCCCC(=O)N1CCN(C)CC1	1	-2	/	0.18	1.3	10
CN1CCN(C(=O)c2ccc(N(Cc3ccc(Cl)cc3)S(C)(=O)=O)cc2)CC1	-0.085	-1	-0.04	-0.8	1.6	7
Cc1noc(C)c1CSc1ccc2ccccc2n1	-0.36	/	0.053	-0.12	/	/
O=C(NCCc1c[nH]c2ccccc12)c1ccc(S(=O)(=O)NCc2ccco2)cc1	-7.7*	0	0.021	-0.8	1.2	14
Cc1cc(Cl)ccc1NC(=O)CN1CCC(C(O)(c2ccccc2)c2ccccc2)CC1	1.1	22	/	-4.3*	1.3	-1
CCn1c(C)nc2cc(C(=O)n3cc(C(=O)c4cc(F)ccc4O)cn3)ccc21	/	/	0.48	/	2.1*	/
CCCCC(=O)NCCc1cc2c(OC)ccc(OC)c2[nH]c1=O	/	7	1.8	/	1.4	15
O=C(Nc1nnc(-c2ccc(Cl)cc2)o1)C1CCCCC1	-0.19	/	-0.52	1	/	/
COC(=O)c1c(C)nc(C)c2c(=O)oc3ccccc3c12	-0.11	42*	1	-0.55	0.9	-4
O=C(NCCN1CCOCC1)c1ccc2c(c1)N(Cc1ccccc1)CCS2	-0.036	-3	-0.57	-0.34	1.8	6
COc1cc(CNC2CCCC2)cc(Cl)c1OCc1ccccc1F	-2	30	/	-1.4	2*	5
CCCC(=O)NC(Nc1ccc(S(=O)(=O)Nc2ncccn2)cc1)(C(=O)OCC)C(F)(F)F (stereo not drawn)	-1.1	16	-0.71	-0.7	1.1	-41
COc1ccccc1NC(=O)NCCCl	-2.4*	/	/	-0.00083	/	/
CCCc1[nH]nc2c1C1(C(=O)N(C(C)C)c3ccccc31)C(C#N)=C(N)O2 (stereo not drawn)	-0.21	6	2	-0.5	1.6	1
Cc1nc(CS(=O)(=O)c2ccc(Cl)cc2)cc(Sc2ccccc2Cl)n1	0.53	18	/	-4.5*	1.2	9
COC(=O)C1=C(C)N=C2SCCC(=O)N2C1/C=C/c1ccccc1 (stereo not drawn)	-0.14	19	0.25	-1.5	1.2	3
O=C(Cn1nnc(-c2ccncc2)n1)N(C1CCCCC1)C1CCCCC1	0.19	21	-0.089	-0.11	1.2	-2
COc1ccc(S(=O)(=O)Nc2cc(C)on2)cc1OC	0.042	/	-2.8*	-1.5	/	/
COCCNC(=O)CN(CC1CCCO1)C(=O)CCC(=O)Nc1ccccn1 (stereo not drawn)	-0.63	7	0.12	0.46	1.1	3
O=C(Nc1ccn(-c2ccccc2)n1)c1ccc(S(=O)(=O)N2CCCCCC2)cc1	0.51	31*	-1.9	-1.9*	0.8	-8
Cc1ccc(NC(=O)/C(=C\c2cccc([N+](=O)[O-])c2)NC(=O)c2cccs2)cc1	/	-2	/	/	1	-6
N#Cc1c(NCCO)nc(NCc2ccccc2)c2c1CCN(Cc1ccccc1)C2	0.1	-6	/	-3.6*	1.5	4
O=C(Nc1ccc2c(c1)OCO2)C(c1ccccc1)N1CCN(C(=O)c2ccco2)CC1 (stereo not drawn)	-1.8	-3	-0.72	-0.16	1.9	-10
Cc1cc(C)n(-c2nc(Nc3ccccc3C)nc(-n3nc(C)cc3C)n2)n1	0.022	53*	/	-1.5	0.9	8
SMILES	hDAT+cocaine	PostGolgi ctrl	D1 mod	Cav3 T inh	PLAP act	PostGolgi yeast
Cc1cccc(-n2ncc3c(N4CCC5(CC4)OCCO5)ncnc32)c1	-0.4	/	-1.1	0.69	/	/
Cn1nc(-c2ccc(Cl)cc2)c2cc(C(=O)N3CCN(c4ccccn4)CC3)sc21	1.8	52*	-0.28	-1	1.6	-5
Nc1nc(N)nc(-c2ccc(Oc3ccccc3)cc2)n1	1.1	22	/	-0.027	0.9	11
Cc1cc(C)n(-c2nnc(C)n2/N=C/c2ccccc2OCc2ccccc2Cl)n1	2.8	25	/	-5.6*	1.3	-5
Cc1nn2cc(-c3ccccc3)nc2s1	1.3	5	-3.9*	1	0.8	3
C=C1CCN([C@@H](CC(C)C)C(=O)NCCC(C)C)S(=O)(=O)c2ccccc21	-0.6	/	/	-1.6	/	/
c1ccc(-n2nnnc2Oc2ccc(-c3nnco3)cc2)cc1	0.034	42*	0.0054	/	/	0
